Data taken from paper PMC4242493, “Sequence specificity incompletely defines the genome-wide occupancy of Myc”.
In all, about 33,000 sequences were measured (“normalized occupancy”: median about 0.075, highest 2% from about 0.095 on). This excerpt belongs to a sample that is enriched for the highest values.

Target: MaxL homodimer (Homo sapiens, UniProt P61244 1-160)
Experiment: universal protein-binding microarray (PBM); PBS-based mixture, 10 nM His-tagged protein dimer, 2% milk, 200 ng/uL BSA, 50 ng/uL salmon testes DNA, 0.02% TX-100; detection with Alexa 488 anti-His antibody;; high values mean tight binding
Settings: protein: recombinant; tags: C-terminal His-tag (pET21a); chain copies: 2; dsDNA, one strand shown
In short: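 Binding occupancy is a fluorescence intensity normalised to the intensity of the highest-ranked sequence word. Those intensities came from 8-mers on Agilent 4 x 44 K 'all 10-mer' universal arrays incubated with 10 nM His-tagged protein dimer. Bound protein was detected with 10 ng/μL fluorophore-conjugated anti-His antibody before scanning on a GenePix 4400A.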

Sequence of MaxL homodimer (P61244 whole entry): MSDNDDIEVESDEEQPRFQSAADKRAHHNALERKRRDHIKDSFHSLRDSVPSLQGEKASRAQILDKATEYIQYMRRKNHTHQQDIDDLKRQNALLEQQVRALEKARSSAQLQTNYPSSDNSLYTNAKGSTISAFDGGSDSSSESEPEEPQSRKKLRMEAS

Row | Sequence | binding signal
1 | GGTACCCA | 0.0727 normalized occupancy
2 | ACACGCAA | 0.087 normalized occupancy
3 | TATGCCGA | 0.0757 normalized occupancy
4 | GCATGCGA | 0.119 normalized occupancy
5 | CTGACCTC | 0.0774 normalized occupancy
6 | ACAACGGG | 0.0774 normalized occupancy
7 | AGTTCTAA | 0.0746 normalized occupancy
8 | AGATGTTA | 0.0811 normalized occupancy
9 | CCATGAGG | 0.112 normalized occupancy
10 | GGTTCTAC | 0.0735 normalized occupancy
11 | CATGCTTC | 0.106 normalized occupancy
12 | ACGCCATA | 0.0812 normalized occupancy
13 | ATTGTCTG | 0.0774 normalized occupancy
14 | AGGTGTTG | 0.0828 normalized occupancy
15 | CGCAACTA | 0.0738 normalized occupancy
16 | ATGCGGAG | 0.0844 normalized occupancy
17 | CAGCAATG | 0.082 normalized occupancy
18 | CACATTGA | 0.0932 normalized occupancy
19 | CCATTCAA | 0.0785 normalized occupancy
20 | ACTTCGGG | 0.0726 normalized occupancy
21 | CATGCCAA | 0.0927 normalized occupancy
22 | ACAGGTCA | 0.0797 normalized occupancy
23 | CCATGCCA | 0.0875 normalized occupancy
24 | CTCGCGTA | 0.0788 normalized occupancy
25 | ATAATGAC | 0.0804 normalized occupancy

Row | Sequence | binding signal
26 | AGCCATGC | 0.0996 normalized occupancy
27 | CCACGTAG | 0.0817 normalized occupancy
28 | CAAATGTA | 0.0834 normalized occupancy
29 | AGCATGTC | 0.1 normalized occupancy
30 | GCTACCAA | 0.0737 normalized occupancy
31 | ATTGATTG | 0.0769 normalized occupancy
32 | GATGGACA | 0.0742 normalized occupancy
33 | CGTACGCC | 0.0757 normalized occupancy
34 | TCACTGCA | 0.075 normalized occupancy
35 | AGGCGTCA | 0.0742 normalized occupancy
36 | TCCCTCCA | 0.075 normalized occupancy
37 | ATCGCATG | 0.108 normalized occupancy
38 | AACGTAGC | 0.0749 normalized occupancy
39 | CAACGCGC | 0.0787 normalized occupancy
40 | CCCGTGCC | 0.0787 normalized occupancy
41 | ATCATATG | 0.0972 normalized occupancy
42 | CAAGGAAC | 0.079 normalized occupancy
43 | GATTTAGA | 0.0724 normalized occupancy
44 | ACGTGCTA | 0.109 normalized occupancy
45 | CCCCATTC | 0.0826 normalized occupancy
46 | ATGACATC | 0.0827 normalized occupancy
47 | CCGCGTAA | 0.0729 normalized occupancy
48 | CACGACAC | 0.0789 normalized occupancy
49 | GCATATGA | 0.0934 normalized occupancy
50 | ACCCCGTG | 0.108 normalized occupancy

Row | Sequence | binding signal
51 | CCGTGCAG | 0.0778 normalized occupancy
52 | ACCCACCG | 0.0804 normalized occupancy
53 | CACGAGGA | 0.137 normalized occupancy
54 | TACTACGA | 0.0764 normalized occupancy
55 | GTTGAGAA | 0.076 normalized occupancy
56 | AGCAATTC | 0.0722 normalized occupancy
57 | AGCACATA | 0.0807 normalized occupancy
58 | CGTATGAG | 0.0785 normalized occupancy
59 | CCGTGCGC | 0.0813 normalized occupancy
60 | AGGTGGAC | 0.0775 normalized occupancy
61 | CATGTTGA | 0.0943 normalized occupancy
62 | CGTGCGCC | 0.0922 normalized occupancy
63 | ACATGTCT | 0.0899 normalized occupancy
64 | GTGTGGTA | 0.0868 normalized occupancy
65 | GAGCGTGA | 0.0923 normalized occupancy
66 | GTGTGCAA | 0.0818 normalized occupancy
67 | GGGTCTAC | 0.0725 normalized occupancy
68 | ATTTTCTA | 0.0856 normalized occupancy
69 | ACCACATG | 0.192 normalized occupancy
70 | CCTGCAGG | 0.074 normalized occupancy
71 | AGTAACTC | 0.0742 normalized occupancy
72 | GAATTCTA | 0.0768 normalized occupancy
73 | AGTTGCAT | 0.0779 normalized occupancy
74 | ATGGCAGG | 0.0815 normalized occupancy
75 | ACACGAAT | 0.0776 normalized occupancy

Row | Sequence | binding signal
76 | AACGCTTA | 0.0733 normalized occupancy
77 | ACCTCGAG | 0.0843 normalized occupancy
78 | TTAATGAA | 0.0772 normalized occupancy
79 | GAGCACAC | 0.0956 normalized occupancy
80 | CCGTGCTA | 0.0812 normalized occupancy
81 | ACGCCGCG | 0.0773 normalized occupancy
82 | CATCCACA | 0.0859 normalized occupancy
83 | ACCTCATC | 0.0736 normalized occupancy
84 | CATGGCTC | 0.09 normalized occupancy
85 | GGCGCACA | 0.0793 normalized occupancy
86 | AAATTGCC | 0.0721 normalized occupancy
87 | CCCACCCC | 0.0962 normalized occupancy
88 | CACATGTG | 0.216 normalized occupancy
89 | AATCATGG | 0.0832 normalized occupancy
90 | CACATGCA | 0.138 normalized occupancy
91 | CACGGGGC | 0.0863 normalized occupancy
92 | ACATCACC | 0.0798 normalized occupancy
93 | CATATGAA | 0.088 normalized occupancy
94 | ACCATGCT | 0.123 normalized occupancy
95 | AACATGCC | 0.089 normalized occupancy
96 | ACTAAGAC | 0.0733 normalized occupancy
97 | CGTAGCAG | 0.0734 normalized occupancy
98 | ATGGCTCA | 0.0798 normalized occupancy
99 | GGTTTGTA | 0.0749 normalized occupancy
100 | ACATGGGA | 0.0901 normalized occupancy

Row | Sequence | binding signal
101 | AATGGCAA | 0.0742 normalized occupancy
102 | ATGCATGC | 0.126 normalized occupancy
103 | TATGCGGA | 0.0786 normalized occupancy
104 | CACGCATC | 0.0962 normalized occupancy
105 | AAGAATTG | 0.0747 normalized occupancy
106 | CCTCAACC | 0.0752 normalized occupancy
107 | GACGCTAC | 0.0742 normalized occupancy
108 | CCATGAGA | 0.0896 normalized occupancy
109 | GAACATTA | 0.0812 normalized occupancy
110 | CGAATGCG | 0.0744 normalized occupancy
111 | CATGGGGG | 0.0995 normalized occupancy
112 | ACGGTAGA | 0.0739 normalized occupancy
113 | ATGTTGTG | 0.0817 normalized occupancy
114 | AATCATCC | 0.083 normalized occupancy
115 | GATGTGTA | 0.0848 normalized occupancy
116 | ACCCACAT | 0.0932 normalized occupancy
117 | AATGGGGG | 0.0803 normalized occupancy
118 | TCCATGCA | 0.0861 normalized occupancy
119 | ACGCCACG | 0.0993 normalized occupancy
120 | ACGCGTAG | 0.0796 normalized occupancy
121 | AAACAGCA | 0.0759 normalized occupancy
122 | TGCATGAA | 0.0821 normalized occupancy
123 | ACCCGTCA | 0.0779 normalized occupancy
124 | CATGCAGG | 0.097 normalized occupancy
125 | GATGGCAA | 0.0752 normalized occupancy

Row | Sequence | binding signal
126 | CACGAGCG | 0.082 normalized occupancy
127 | GTGCATCA | 0.0868 normalized occupancy
128 | AGTCGTAT | 0.0756 normalized occupancy
129 | ATACACGC | 0.102 normalized occupancy
130 | CAGGTCAG | 0.0752 normalized occupancy
131 | GCGTGTTA | 0.101 normalized occupancy
132 | CAGGCCTG | 0.0765 normalized occupancy
133 | CAATGCGA | 0.0774 normalized occupancy
134 | AGCATGGA | 0.1 normalized occupancy
135 | CGACATGC | 0.0992 normalized occupancy
136 | GAACATAC | 0.0829 normalized occupancy
137 | AGATGCGC | 0.077 normalized occupancy
138 | TAAATAAA | 0.0766 normalized occupancy
139 | AGCATCCC | 0.077 normalized occupancy
140 | GGCCACTA | 0.0777 normalized occupancy
141 | ACTGCGGA | 0.0741 normalized occupancy
142 | AAGCGTGC | 0.104 normalized occupancy
143 | ATGCGTGC | 0.0969 normalized occupancy
144 | AAGTGATT | 0.0761 normalized occupancy
145 | GGCGTGCA | 0.0978 normalized occupancy
146 | CCGTGGGA | 0.0775 normalized occupancy
147 | GAGCATGA | 0.0963 normalized occupancy
148 | ACAACGTA | 0.077 normalized occupancy
149 | CAATCACC | 0.0797 normalized occupancy
150 | AACACGGT | 0.0777 normalized occupancy

Row | Sequence | binding signal
151 | GACGCATC | 0.077 normalized occupancy
152 | CTGTGTGA | 0.0738 normalized occupancy
153 | TGTTACAA | 0.0777 normalized occupancy
154 | CCTACAGG | 0.0722 normalized occupancy
155 | GCGTGTGA | 0.0941 normalized occupancy
156 | GTTACTTA | 0.0751 normalized occupancy
157 | CCTAGAAC | 0.0744 normalized occupancy
158 | CACTTCGC | 0.0739 normalized occupancy
159 | ACATGTAG | 0.101 normalized occupancy
160 | GACGTGCC | 0.0841 normalized occupancy
161 | GACCATGA | 0.0823 normalized occupancy
162 | AATCACTA | 0.0729 normalized occupancy
163 | CACGTCGC | 0.0825 normalized occupancy
164 | CAGTCAGG | 0.0732 normalized occupancy
165 | AGCCATGG | 0.0832 normalized occupancy
166 | GCATATGC | 0.0998 normalized occupancy
167 | ATCTAGTG | 0.078 normalized occupancy
168 | CTGGTCGC | 0.0732 normalized occupancy
169 | CTAGAATA | 0.0796 normalized occupancy
170 | CATGTGCC | 0.149 normalized occupancy
171 | GCATGCGC | 0.121 normalized occupancy
172 | AAACATGC | 0.0937 normalized occupancy
173 | ACCTGCGT | 0.0757 normalized occupancy
